Molecules are shown by their SMILES. Results filed as inconclusive are left out. Activity calls are given as the source filed them. How the source made its calls: active means hit-call score of the fitted dose curve at least 0.9, where 1 is the maximum; inconclusive means response in the unintended direction; inactive means score below 0.9.

The source of these data is PubChem BioAssay (EPA / NIEHS).

The nature of test [1]: Tanguay_ZF_120hpf_JAW_legacy: (Legacy) Oregon State University Tanguay Lab 120 Hour Post-fertilization zebrafish Assay for Jaw Malformation (AID 2283638).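 On AC50: active means more embryos with jaw malformation than DMSO controls.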 In short, it runs like this: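 Steps: dechorionate 4 hpf embryos (pronase); plate 1/well at 6 hpf; add test chemical, 0.64% DMSO final; seal, cover, hold at 28C statically to 120 hpf; score jaw defect presence/absence microscopically. Dead embryos not scored.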

The nature of test [2]: Tanguay_ZF_120hpf_OTIC_legacy: (Legacy) Oregon State University Tanguay Lab 120 Hour Post-fertilization zebrafish Assay for Otic Vesicle Malformation (AID 2283639). In short, it runs like this: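 Statically exposed wild-type 5D zebrafish embryos, kept sealed and dark at 28C through 120 hours post fertilization, were examined by brightfield microscopy for otic vesicle defects. Responses were recorded as present or absent and analysed relative to DMSO.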

Test [3] can be described thus: Tanguay_ZF_120hpf_BRAI_legacy: (Legacy) Oregon State University Tanguay Lab 120 Hour Post-fertilization zebrafish Assay for Brain Malformation (AID 2283641). The method in brief:
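Wild-type 5D larvae, static waterborne exposure to 120 hpf, 28C, 0.64% v/v DMSO. Brightfield scoring of brain defects, binary; dead embryos excluded. Positive ctrl 5uM trimethyltin chloride.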

Test [4] in a line: Tanguay_ZF_120hpf_SOMI_legacy: (Legacy) Oregon State University Tanguay Lab 120 Hour Post-fertilization zebrafish Assay for Somite Malformation (AID 2283647). The method in brief:
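Read-out: presence or absence of somite malformation in 120 hpf larvae, gain-of-signal relative to DMSO baseline. Embryos lacked chorion (pronase, 4 hpf) and were exposed statically from 6 hpf at 28C; dead larvae not scored.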

A short description of test [5]: Tanguay_ZF_120hpf_PFIN_legacy: (Legacy) Oregon State University Tanguay Lab 120 Hour Post-fertilization zebrafish Assay for Pectoral Fin Malformation (AID 2283648).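 Further: each larva judged yes or no for fin defect by brightfield with dead larvae skipped.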 In short, it runs like this:
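Pectoral fin malformation was recorded as a binary endpoint at 120 hpf in wild-type Tropical 5D larvae, which had been dechorionated and exposed statically from 6 hpf at 28C in 0.64% DMSO. Dead embryos were excluded.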

The nature of test [6]: Tanguay_ZF_120hpf_CFIN_legacy: (Legacy) Oregon State University Tanguay Lab 120 Hour Post-fertilization zebrafish Assay for Caudal Fin Malformation (AID 2283649). In short, it runs like this:
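Binary presence or absence of caudal fin malformation at 120 hpf, read by brightfield microscopy, with DMSO as baseline. Larvae came from 5D wild-type embryos exposed statically from 6 hpf at 28C after pronase dechorionation.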

Test [7] is described as follows: Tanguay_ZF_120hpf_PIG_legacy: (Legacy) Oregon State University Tanguay Lab 120 Hour Post-fertilization zebrafish Assay for Pigmentation Malformation (AID 2283650). In short, it runs like this: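 Pigment malformation recorded as a binary call at 120 hpf in zebrafish (Tropical 5D) exposed singly from 6 hpf after pronase dechorionation. Static, sealed, 28C exposure, 0.64% DMSO; mortality excludes scoring; positive-direction fit against DMSO.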

The nature of test [8]: Tanguay_ZF_120hpf_CIRC_legacy: (Legacy) Oregon State University Tanguay Lab 120 Hour Post-fertilization zebrafish Assay for Circulatory Malformation (AID 2283651). The method in brief: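 Embryos are dechorionated at 4 hpf, plated one per well at 6 hpf, then held under static exposure at 28C until 120 hpf. Malformations are recorded as binary calls; mortality excludes other endpoints.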

Test [9] is described as follows: Tanguay_ZF_120hpf_SWIM_legacy: (Legacy) Oregon State University Tanguay Lab 120 Hour Post-fertilization zebrafish Assay for Swim Bladder Malformation (AID 2283654).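 Further: swim bladder malformation in each larva scored yes or no under brightfield.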 The method in brief:
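Scoring is binary for swim bladder defects at 120 hpf, by brightfield inspection of zebrafish larvae. Embryos were exposed singly from 6 hpf after pronase dechorionation, at 28C with 0.64% DMSO; mortality excluded scoring.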

The nature of test [10]: Tanguay_ZF_120hpf_NC_legacy: (Legacy) Oregon State University Tanguay Lab 120 Hour Post-fertilization zebrafish Assay for Notochord and Tail Malformation (AID 2283656). The method in brief:
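Binary scoring of notochord distortion by brightfield microscopy; embryos dying were not scored. Wild-type Tropical 5D embryos, chorion removed, exposed singly and statically from 6 to 120 hpf, 28C, sealed, 0.64% DMSO.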

The test system of test [11] is Thyroperoxidase (TPO), gene 54314. Put plainly: CCTE_Simmons_AUR_rTPO: CCTE's Amplex UltraRed Assay for Thyroperoxidase (TPO) Inhibition, Simmons Lab (AID 2283662).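 On AC50: potency for loss of signal meaning inhibition of peroxidase activity.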 The method in brief:
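Rat thyroid microsomes (5 ug protein) were incubated with test compound (8 concentrations, 5 nM–87.5 uM final, 0.5% DMSO), 25 uM Amplex UltraRed and 300 uM H2O2 in 200 mM phosphate buffer for 30 min at 37C in the dark; fluorescence read at 544/590 nm.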

A short description of test [12]: CCTE_Simmons_CellTiterGLO_HEK293T: Viability Assessment in CCTE's Assays for Thyroperoxidase (TPO) Inhibition, Simmons Lab (AID 2283665). The method in brief: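 Cells were seeded overnight, then exposed to an eight-point series up to 87.5 uM final for 24 hours. CellTiter-Glo reagent was added and luminescence read after 20 min, giving ATP-based viability versus DMSO.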
(Cellular ATP, detected with luciferase, serves as a proxy for viable cell number.)

Test [13] in a line: Tanguay_ZF_120hpf_TR_legacy: (Legacy) Oregon State University Tanguay Lab 120 Hour Post-fertilization zebrafish Assay for Touch Response (AID 2283667). In short, it runs like this:
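Binary touch-response endpoint in larvae at 120 hpf after static waterborne exposure from embryo stage (28°C, 0.64% DMSO vehicle, 5 uM trimethyltin chloride as positive control); embryos dead at 24 or 120 hpf excluded; fitted as gain versus DMSO.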

Test [14] can be described thus: Tanguay_ZF_120hpf_PE_legacy: (Legacy) Oregon State University Tanguay Lab 120 Hour Post-fertilization zebrafish Assay for Pericardial Edema (AID 2283640).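 On AC50: potency for increased incidence of pericardial edema versus DMSO baseline.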 In short, it runs like this: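 Embryos from wild-type 5D adults were staged, then dosed in 0.64% DMSO. They were kept sealed in the dark at 28C until 120 hpf. Pericardial edema was then recorded as present or absent.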

Test [15] is described as follows: Tanguay_ZF_120hpf_TRUN_legacy: (Legacy) Oregon State University Tanguay Lab 120 Hour Post-fertilization zebrafish Assay for Truncated Body (AID 2283655). The method in brief:
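Truncated body is recorded as a binary endpoint at 120 hpf by brightfield imaging of wild-type 5D larvae. Exposure runs statically from 6 hpf at 28C with 0.64% DMSO; embryos dying earlier are not scored.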

Turning to `COS(C)(=O)=O`, the compound was called inactive in test [1], in test [2], in test [3], in test [4], in [5] and in [6]. In addition, the result in [7], in [8], in [9], in [10], in test [12] and in test [13] was inactive. Also, the AC50 (usually the concentration giving half of the maximal activity seen) in test [11] is 49.7 µM (active).
With `OC[C@H]1O[C@@](CO)(O[C@H]2O[C@H](CO)[C@@H](O)[C@H](O)[C@H]2O)[C@@H](O)[C@@H]1O`, the call in test [1], in [2], in [3], in [4], in test [5] and in test [7] was inactive. In addition, the call in test [9], in test [10] and in test [13] was inactive.
Regarding `C[C@]12C=CC(=O)C=C1CC[C@H]1[C@@H]3C[C@@H](O)[C@](O)(C(=O)CO)[C@@]3(C)C[C@H](O)[C@@]12F`, the call in [1], in test [2], in test [3], in test [4], in test [5] and in test [6] was inactive. The compound was classed as inactive in test [7], in test [9] and in test [13].
Regarding `O=C(O)c1cccc(C[C@@H]2COc3ccc(OCc4nc5cc(F)ccc5s4)cc3[C@@H]2O)c1`, the AC50 in test [1] is 9.13 µM (active); in [14] it was 953 nM (active). In addition, the compound was classed as inactive in test [2], in test [3], in [4], in [6], in [8] and in test [9]. Further, the call in test [13] was inactive.
`CCCCCCOC(=O)CC(CC(=O)OCCCCCC)(OC(=O)CCC)C(=O)OCCCCCC`: the call in [1], in test [2], in test [3], in test [4], in [6] and in test [7] was inactive. The outcome in test [8], in test [15] and in test [13] was inactive.
For the compound `c1ccc2ncccc2c1`, the outcome in [1], in test [2], in test [14], in test [3], in test [4] and in test [6] was inactive. The result in test [7], in [8], in test [9], in test [10] and in test [13] was inactive.
Turning to `CC(=O)c1ccccc1`, the compound was classed as inactive in test [1], in test [2], in test [14], in test [3], in test [6] and in [7]. For the same compound, the compound was called inactive in test [8], in test [9] and in [13].
On to `NC(=O)N(O)[C@@H]1COc2cc(OCc3ccccc3)ccc21`, for which the outcome in test [1], in [2], in test [14], in test [3], in test [6] and in test [9] was inactive. Further, the compound was called inactive in test [12] and in test [13]. Moreover, the half-maximal activity concentration (AC50) in test [11] is 1.29 µM (active).
For the compound `CCN(CC)C(=S)SSC(=S)N(CC)CC`, the concentration at half-maximal activity (AC50) in [1] was 1.24 µM (active); in [4] it was 619 nM (active); in test [8], 5.12 µM (active); in [9], 1.1 µM (active); in [15] it was 904 nM (active); in test [13] it was 2.17 µM (active). Moreover, the compound was called inactive in test [2], in test [3], in [6] and in test [7].
Consider `CCCCCCCC/C=C\CCCCCCCC(=O)OC[C@@H](O)[C@H]1OC[C@H](O)[C@H]1O`, for which the compound was classed as inactive in test [1], in test [2], in [14], in test [6], in [7] and in test [8]. Moreover, the call in test [9] and in [13] was inactive.
Consider `O=C(O)[C@H](O)[C@@H](O)C(=O)O`, for which the result in test [1], in test [2], in test [3], in [4], in [6] and in [7] was inactive. The compound was classed as inactive in test [8], in test [9], in test [15] and in test [13].
Take `O=S1(=O)CCCO1`: the call in test [1], in test [2], in test [14], in test [3], in test [6] and in [7] was inactive. Further, the compound was classed as inactive in test [8], in test [9], in test [15], in test [11] and in [13].
Consider `Cn1cc[nH]c1=S`, for which the result in test [1], in [2], in test [3], in [4], in test [6] and in test [7] was inactive. In addition, the outcome in test [8], in test [9] and in test [12] was inactive. The AC50 in test [11] is 0.0542 µM (active).
Take `OCc1ccccc1`: the outcome in [1], in test [2], in test [14], in test [3], in [4] and in test [6] was inactive. Besides, the compound was called inactive in test [7], in test [8], in test [9] and in test [13].
`CCCCN1C(=O)[C@@H]([C@H](O)C2CCCCC2)NC(=O)C12CCN(Cc1ccc(Oc3ccc(C(=O)O)cc3)cc1)CC2`: the outcome in test [1], in [2], in [3], in test [5], in test [6] and in test [7] was inactive. Also, the call in test [8], in test [10] and in [13] was inactive.
On to `CCCCCCCCN(C)C`, for which the outcome in [1], in test [2], in test [3], in test [5], in test [6] and in test [7] was inactive. For the same compound, the outcome in test [8], in test [9] and in test [13] was inactive.
